Legend:
Assay in all cases: log2 ratio of Biotin-Ahx-Ub-VS probe labelling (fragment/DMSO); higher = less target engagement (more negative = stronger competition), active = hit call of the paper (q ≤ 0.05, log2 ratio ≤ -1)
Conditions in all cases: compound concentration: 200 uM; treatment time: 3 h
USP34 = USP34 (UniProt Q70CQ2)
Method in brief: (§1)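 HEK293T lysate (495 µg per sample, in Tris/CHAPS/IGEPAL buffer with protease inhibitors) was exposed in triplicate for 3 h to fragment at 200 µM or to vehicle, then to Biotin-Ahx-Ub-VS at 0.5 µM final for 1 h. Labelled DUBs were enriched on NeutrAvidin, digested with LysC and trypsin, and analysed by diaPASEF LC-MS/MS. Spectronaut label-free quantities were normalised to the global median, and values are average log2 ratios of fragment over vehicle from an unpaired t-test. Only proteins with ≥2 unique peptides were used.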

USP36 = molecular target: T1, USP36 (UniProt Q9P275)
T1 sequence (whole entry): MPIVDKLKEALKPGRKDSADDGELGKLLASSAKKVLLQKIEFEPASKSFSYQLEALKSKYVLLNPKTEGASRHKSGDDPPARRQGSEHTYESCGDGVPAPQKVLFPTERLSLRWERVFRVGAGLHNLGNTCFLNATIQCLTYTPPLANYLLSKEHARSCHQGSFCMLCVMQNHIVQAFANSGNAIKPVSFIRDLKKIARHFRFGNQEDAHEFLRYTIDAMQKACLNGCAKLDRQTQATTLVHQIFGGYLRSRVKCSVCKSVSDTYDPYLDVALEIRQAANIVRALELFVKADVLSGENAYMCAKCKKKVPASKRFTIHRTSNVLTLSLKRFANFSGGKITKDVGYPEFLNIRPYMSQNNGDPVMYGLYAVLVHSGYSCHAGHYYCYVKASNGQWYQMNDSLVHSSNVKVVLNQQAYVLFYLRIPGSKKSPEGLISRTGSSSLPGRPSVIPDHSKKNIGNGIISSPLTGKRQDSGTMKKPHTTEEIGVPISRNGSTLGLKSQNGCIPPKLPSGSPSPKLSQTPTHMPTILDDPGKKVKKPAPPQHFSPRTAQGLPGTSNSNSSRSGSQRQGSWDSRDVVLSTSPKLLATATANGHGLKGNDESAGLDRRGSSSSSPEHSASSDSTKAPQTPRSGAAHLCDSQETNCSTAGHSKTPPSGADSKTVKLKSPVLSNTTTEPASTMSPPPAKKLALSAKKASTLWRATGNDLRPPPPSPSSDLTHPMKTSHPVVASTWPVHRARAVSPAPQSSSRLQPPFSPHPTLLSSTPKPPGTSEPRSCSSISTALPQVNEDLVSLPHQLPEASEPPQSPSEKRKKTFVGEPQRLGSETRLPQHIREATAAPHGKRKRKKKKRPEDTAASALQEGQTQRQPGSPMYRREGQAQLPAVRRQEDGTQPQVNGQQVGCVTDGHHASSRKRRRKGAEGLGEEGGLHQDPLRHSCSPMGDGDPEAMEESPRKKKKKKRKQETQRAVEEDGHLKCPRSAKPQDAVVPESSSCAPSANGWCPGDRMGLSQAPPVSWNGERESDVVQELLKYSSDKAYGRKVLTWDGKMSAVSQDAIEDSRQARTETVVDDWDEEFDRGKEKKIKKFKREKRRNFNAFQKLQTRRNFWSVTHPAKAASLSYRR
Method in brief: as §1

USP38 = molecular target: T2, USP38 (UniProt Q8NB14)
T2 sequence (whole entry): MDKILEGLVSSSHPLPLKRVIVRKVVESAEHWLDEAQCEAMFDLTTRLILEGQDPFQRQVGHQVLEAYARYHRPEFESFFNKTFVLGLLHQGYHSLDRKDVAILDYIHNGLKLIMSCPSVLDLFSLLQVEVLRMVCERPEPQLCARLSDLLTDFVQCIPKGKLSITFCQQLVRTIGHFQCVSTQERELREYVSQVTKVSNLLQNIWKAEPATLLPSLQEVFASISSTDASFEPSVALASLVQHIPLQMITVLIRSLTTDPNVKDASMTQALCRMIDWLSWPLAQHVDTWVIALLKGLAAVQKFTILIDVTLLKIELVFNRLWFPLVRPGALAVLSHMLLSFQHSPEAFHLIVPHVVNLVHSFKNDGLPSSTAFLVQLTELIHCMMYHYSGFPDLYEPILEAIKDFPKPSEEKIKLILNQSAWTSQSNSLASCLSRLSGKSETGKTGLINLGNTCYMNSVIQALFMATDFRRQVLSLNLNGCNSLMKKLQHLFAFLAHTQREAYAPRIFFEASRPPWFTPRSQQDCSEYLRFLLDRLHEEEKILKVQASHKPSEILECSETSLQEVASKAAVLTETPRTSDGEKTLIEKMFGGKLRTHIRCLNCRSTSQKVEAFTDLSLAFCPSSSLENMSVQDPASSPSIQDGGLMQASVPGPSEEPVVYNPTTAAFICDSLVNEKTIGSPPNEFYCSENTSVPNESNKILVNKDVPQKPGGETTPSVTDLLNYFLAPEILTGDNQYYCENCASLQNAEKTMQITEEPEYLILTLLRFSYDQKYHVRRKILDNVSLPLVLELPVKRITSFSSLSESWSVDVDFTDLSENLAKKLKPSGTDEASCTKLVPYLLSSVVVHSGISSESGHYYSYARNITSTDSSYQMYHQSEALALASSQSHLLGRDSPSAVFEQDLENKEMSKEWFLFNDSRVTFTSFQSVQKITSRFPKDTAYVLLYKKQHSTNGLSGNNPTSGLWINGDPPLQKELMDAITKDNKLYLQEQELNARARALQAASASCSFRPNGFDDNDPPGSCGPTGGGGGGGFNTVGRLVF
Method in brief: as §1

USP39 = molecular target: T3, USP39 (UniProt Q53GS9)
T3 sequence (whole entry): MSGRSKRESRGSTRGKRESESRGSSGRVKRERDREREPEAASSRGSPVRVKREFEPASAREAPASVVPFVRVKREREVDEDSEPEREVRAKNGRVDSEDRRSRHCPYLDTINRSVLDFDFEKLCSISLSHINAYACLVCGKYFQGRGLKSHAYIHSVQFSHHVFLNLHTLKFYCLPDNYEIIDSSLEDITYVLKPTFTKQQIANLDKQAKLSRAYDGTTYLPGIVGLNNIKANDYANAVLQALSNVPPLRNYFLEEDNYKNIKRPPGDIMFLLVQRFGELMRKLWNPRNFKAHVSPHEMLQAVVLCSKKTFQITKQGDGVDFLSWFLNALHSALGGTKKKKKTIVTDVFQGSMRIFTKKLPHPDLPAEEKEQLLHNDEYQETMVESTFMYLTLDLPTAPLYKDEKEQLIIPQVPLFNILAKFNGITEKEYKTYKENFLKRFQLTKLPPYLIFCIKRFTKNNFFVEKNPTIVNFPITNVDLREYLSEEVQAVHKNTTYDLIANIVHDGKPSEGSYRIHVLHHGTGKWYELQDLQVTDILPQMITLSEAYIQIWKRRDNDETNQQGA
Method in brief: as §1

USP4 = molecular target: T4, USP4 (UniProt Q13107)
T4 sequence (whole entry): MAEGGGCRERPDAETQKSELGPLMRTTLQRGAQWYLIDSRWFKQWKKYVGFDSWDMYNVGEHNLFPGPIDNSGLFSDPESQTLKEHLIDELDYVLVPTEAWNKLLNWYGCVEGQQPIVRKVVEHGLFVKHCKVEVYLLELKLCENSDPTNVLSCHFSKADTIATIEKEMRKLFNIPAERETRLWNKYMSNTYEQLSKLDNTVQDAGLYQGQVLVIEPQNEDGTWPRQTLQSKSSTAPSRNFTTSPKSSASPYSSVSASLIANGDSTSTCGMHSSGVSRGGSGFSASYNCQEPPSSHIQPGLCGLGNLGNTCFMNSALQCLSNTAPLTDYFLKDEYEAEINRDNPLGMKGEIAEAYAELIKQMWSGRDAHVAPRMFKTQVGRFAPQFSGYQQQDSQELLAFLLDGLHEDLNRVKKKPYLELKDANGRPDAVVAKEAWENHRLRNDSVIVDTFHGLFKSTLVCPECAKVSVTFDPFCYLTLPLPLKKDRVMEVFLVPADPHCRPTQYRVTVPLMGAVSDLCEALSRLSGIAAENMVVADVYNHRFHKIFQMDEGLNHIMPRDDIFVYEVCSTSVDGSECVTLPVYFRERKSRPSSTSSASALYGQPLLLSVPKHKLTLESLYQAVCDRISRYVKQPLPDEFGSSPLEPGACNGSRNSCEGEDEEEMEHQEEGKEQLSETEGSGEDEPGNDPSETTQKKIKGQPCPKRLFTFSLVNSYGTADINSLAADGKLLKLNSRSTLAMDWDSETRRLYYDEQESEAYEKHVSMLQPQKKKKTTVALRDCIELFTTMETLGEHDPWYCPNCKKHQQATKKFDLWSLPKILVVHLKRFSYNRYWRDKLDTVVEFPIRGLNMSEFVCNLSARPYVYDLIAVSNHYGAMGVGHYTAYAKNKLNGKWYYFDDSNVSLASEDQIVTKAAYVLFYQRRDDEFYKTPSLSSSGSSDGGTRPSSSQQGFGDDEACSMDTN
Method in brief: as §1

Measured: log2 ratio of Biotin-Ahx-Ub-VS probe labelling

Sequence of USP34 (Q70CQ2 whole entry, the tested form may be a part): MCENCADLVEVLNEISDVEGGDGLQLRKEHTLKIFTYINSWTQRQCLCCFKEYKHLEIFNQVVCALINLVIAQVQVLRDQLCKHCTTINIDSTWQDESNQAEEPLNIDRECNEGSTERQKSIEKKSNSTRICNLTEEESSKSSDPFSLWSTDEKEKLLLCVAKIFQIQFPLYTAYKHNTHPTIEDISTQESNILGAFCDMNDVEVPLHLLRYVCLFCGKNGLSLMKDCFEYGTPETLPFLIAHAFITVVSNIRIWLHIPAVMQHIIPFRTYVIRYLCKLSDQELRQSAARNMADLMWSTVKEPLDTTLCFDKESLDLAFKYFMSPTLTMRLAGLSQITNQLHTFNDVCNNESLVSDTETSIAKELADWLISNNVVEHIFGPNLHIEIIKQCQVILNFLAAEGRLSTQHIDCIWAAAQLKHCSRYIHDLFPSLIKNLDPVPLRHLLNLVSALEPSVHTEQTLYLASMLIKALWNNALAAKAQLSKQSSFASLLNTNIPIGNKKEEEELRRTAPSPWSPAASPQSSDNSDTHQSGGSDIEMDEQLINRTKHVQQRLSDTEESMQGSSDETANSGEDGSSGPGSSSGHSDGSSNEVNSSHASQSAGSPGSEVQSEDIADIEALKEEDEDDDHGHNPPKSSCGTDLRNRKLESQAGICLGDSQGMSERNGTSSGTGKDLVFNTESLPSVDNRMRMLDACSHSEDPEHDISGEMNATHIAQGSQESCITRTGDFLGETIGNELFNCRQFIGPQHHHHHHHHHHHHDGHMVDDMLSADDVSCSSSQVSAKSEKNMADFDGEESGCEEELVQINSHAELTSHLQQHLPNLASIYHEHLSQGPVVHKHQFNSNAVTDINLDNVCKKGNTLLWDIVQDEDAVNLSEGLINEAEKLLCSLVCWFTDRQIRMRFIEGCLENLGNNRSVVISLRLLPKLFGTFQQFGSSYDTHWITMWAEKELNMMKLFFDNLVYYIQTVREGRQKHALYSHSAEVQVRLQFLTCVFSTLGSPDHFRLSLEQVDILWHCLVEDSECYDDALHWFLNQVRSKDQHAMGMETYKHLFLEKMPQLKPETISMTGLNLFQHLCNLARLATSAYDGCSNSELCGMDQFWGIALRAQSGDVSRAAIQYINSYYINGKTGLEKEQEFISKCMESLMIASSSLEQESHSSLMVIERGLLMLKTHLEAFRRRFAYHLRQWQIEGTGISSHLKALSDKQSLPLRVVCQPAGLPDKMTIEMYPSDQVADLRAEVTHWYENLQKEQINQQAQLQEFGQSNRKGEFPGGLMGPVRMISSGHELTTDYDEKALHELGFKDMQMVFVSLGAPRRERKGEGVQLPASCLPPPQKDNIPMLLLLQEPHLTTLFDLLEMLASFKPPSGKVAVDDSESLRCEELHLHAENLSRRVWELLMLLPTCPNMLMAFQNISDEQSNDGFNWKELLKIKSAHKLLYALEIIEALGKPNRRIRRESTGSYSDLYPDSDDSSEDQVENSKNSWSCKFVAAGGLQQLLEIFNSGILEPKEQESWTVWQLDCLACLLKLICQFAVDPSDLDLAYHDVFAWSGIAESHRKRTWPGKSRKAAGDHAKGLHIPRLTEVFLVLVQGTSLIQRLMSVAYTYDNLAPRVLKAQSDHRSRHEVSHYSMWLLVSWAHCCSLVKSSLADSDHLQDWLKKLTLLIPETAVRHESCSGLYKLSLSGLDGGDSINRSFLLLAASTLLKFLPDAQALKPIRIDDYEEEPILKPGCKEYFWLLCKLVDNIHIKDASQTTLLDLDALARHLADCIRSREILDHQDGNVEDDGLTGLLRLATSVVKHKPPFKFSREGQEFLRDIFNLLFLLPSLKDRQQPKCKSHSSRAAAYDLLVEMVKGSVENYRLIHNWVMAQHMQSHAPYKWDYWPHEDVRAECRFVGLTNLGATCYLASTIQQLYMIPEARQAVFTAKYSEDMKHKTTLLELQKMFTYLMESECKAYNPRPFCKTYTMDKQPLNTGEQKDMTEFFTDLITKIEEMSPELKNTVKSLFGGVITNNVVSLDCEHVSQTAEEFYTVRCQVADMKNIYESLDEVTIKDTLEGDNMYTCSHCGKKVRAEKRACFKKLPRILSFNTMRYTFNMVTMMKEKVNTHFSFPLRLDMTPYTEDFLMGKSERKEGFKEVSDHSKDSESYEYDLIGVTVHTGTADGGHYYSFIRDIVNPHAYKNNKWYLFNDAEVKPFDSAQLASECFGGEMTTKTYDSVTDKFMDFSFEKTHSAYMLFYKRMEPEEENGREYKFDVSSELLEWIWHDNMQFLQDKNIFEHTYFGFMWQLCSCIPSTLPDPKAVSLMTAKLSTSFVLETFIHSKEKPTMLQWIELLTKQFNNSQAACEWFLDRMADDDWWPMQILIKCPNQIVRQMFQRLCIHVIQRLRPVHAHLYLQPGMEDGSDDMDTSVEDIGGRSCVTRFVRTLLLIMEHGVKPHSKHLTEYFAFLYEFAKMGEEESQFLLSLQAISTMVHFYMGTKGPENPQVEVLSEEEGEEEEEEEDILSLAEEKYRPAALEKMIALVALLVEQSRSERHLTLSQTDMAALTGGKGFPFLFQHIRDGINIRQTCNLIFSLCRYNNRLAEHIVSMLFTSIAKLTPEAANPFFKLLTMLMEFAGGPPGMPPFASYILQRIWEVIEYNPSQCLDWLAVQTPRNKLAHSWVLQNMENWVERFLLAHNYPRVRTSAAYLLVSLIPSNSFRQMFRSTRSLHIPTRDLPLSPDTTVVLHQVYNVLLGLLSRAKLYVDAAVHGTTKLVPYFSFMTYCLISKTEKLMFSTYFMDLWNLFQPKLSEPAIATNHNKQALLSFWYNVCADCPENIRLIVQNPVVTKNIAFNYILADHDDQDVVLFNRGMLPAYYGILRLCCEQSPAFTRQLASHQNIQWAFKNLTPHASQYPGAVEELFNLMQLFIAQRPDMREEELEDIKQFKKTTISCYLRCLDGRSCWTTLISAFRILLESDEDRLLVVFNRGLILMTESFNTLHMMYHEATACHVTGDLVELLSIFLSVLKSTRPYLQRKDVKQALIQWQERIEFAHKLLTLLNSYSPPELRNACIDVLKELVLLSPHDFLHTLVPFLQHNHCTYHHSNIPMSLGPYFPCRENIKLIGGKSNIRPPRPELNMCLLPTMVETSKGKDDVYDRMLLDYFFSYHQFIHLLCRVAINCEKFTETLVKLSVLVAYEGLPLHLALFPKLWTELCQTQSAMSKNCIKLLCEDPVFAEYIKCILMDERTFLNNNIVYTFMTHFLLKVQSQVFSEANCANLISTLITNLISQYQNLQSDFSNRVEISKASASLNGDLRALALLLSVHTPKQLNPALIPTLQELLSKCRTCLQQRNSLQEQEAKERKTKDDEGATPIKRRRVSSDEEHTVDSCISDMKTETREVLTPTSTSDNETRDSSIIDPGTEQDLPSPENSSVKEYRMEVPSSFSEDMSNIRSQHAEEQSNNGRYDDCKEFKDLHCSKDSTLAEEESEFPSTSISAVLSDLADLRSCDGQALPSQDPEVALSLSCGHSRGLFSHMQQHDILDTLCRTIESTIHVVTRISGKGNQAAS

CN(C)C(=O)c1ccc(NC(=O)CCl)cc1
inactive: USP34 -0.218 | USP36 0.00972 | USP38 -0.0389 | USP39 0.0586 | USP4 -0.323

Source: the supplement of paper PMC11732987, “Enantioselective OTUD7B fragment discovery through chemoproteomics screening and high-throughput optimisation” (Communications Chemistry, 2025)
